Compound activity: PubChem BioAssay, National Center for Advancing Translational Sciences (NCATS)
Hits are enriched below; roughly 3.8% of the tested compounds scored in any of these assays.
VDR inh: inhibitors of human vitamin D receptor; P11473; VDR-SRC2-3 peptide fluorescence polarization, 2 h; Potency, µM, usual class: inhibitors; 0.93% of 400,000 active; AID 504847
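Fluorescence polarization assay measuring small-molecule disruption of VDR binding to the coregulator peptide SRC2-3. Compounds were pin-transferred (23 nl) into the reagent mix and incubated 2 h at room temperature before reading.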
KCNH2 WT inh: KCNH2 (human, wildtype) channel inhibition. Q12809. U2OS, BacMam KCNH2, thallium flux FluxOr; stronger effect = lower value. activity change, % at 1.84 µM. 0.37% of 340,000 active. AID 720551;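 active means maximum activity change below -70%; inconclusive means maximum activity change between -70% and -50%; inactive means maximum activity change above -50%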
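U2OS cells transduced with wild-type KCNH2 virus are loaded with FluxOr dye for 45 min, and thallium flux is measured in kinetic reads before and after stimulation buffer. Rate constants are normalized to DMSO controls.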
PLK1 PBD block: PLK1 (human) polo-box domain binding inhibition. 2.8% of 360,000 active. P53350. AID 720504. Plk1 PBD binding of FITC phosphopeptide, fluorescence polarization. Potency, µM, most hits filed as inhibitors; further: series mostly up to about 57 µM; nearly all actives have a fitted effect of over 65% in size
MBNL1-CUG inh: inhibitors of human MBNL1 binding to CUG repeat RNA; 0.036% of 280,000 active; Q9NR56; TR-FRET MBNL1-His/biotin-(CUG)12 binding, 665/545 ratio; Potency, µM (doses to about 57.5 µM), usual class: inhibitors; active means well fitted inhibition curve with a large enough effect in the signal ratio, with a control signal flat, not every such curve was filed as active; inconclusive means small, poorly fitted or top-dose-only effect, or effect the other way, or a change in a side signal; inactive means no such curve, though single readings can be large or run the other way; the % refers to the signal ratio
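Ratiometric TR-FRET (665 over 545 nm, excitation 340 nm) tracks disruption of MBNL1-His/biotin-(CUG)12 complex after 60 min at room temperature, with compounds at 92 nM to 58 uM final.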
CBFb RUNX1 block: blocks binding between human CBF-beta and RUNX1. Q01196+Q13951. AlphaScreen CBFb-His/RUNX1-biotin binding, biochemical. Potency, µM (doses to about 59.8 µM), most hits filed as inhibitors. 230,000 tested, under 10 active
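Compounds were screened at multiple concentrations against a preformed CBF-beta(His)/RUNX1(biotin) complex (30 nM of each) for 15 min at room temperature, followed by 90 min with nickel and streptavidin beads and AlphaScreen reading.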
KCNH2 3.1 inh: inhibitors of human KCNH2 3.1 potassium channel isoform | U2OS KCNH2 3.1, thallium flux FluxOr; stronger effect = lower value | activity change, % (tested at about 1.8 µM) | 0.95% of 340,000 active | AID 720553;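 active means maximum activity change below -70%; inconclusive means maximum activity change from -70% to -50%; inactive means maximum activity change above -50%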;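 further: thallium influx rate constant from kinetic fluorescence after stimulation buffer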
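Thallium flux read-out: FluxOr dye with Red40 quencher in HBSS/HEPES, 45 min at RT. Rate constants from kinetic reads were normalized to positive and negative DMSO controls. Cells: U2OS virally expressing the 3.1 isoform.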
USP1 UbRho: validation of human USP1/UAF1 inhibitors; Potency, µM (top dose mostly 56.8 µM), hits mostly inhibitors; Ub-Rhodamine cleavage, fluorescence kinetic read; shares compounds with VDR inh; 50% of 50 active
VDR confirm: inhibits human vitamin D receptor, primary hit validation; AID 602199; shares compounds with VDR inh; 89% of 840 active; VDR-coactivator inhibition assay, qHTS confirmation; Potency, µM, hits mostly inhibitors
VDR FP fluor: blocks human VDR-coactivator binding in fluorescein assay | 48% of 840 active | Potency, µM (doses to about 57.1 µM), usual class: inhibitors | shares compounds with VDR inh | VDR-coactivator binding, fluorescein fluorescence polarization | AID 602200
VDR bla reporter: inhibits human VDR in beta-lactamase reporter cells. VDR beta-lactamase reporter cells, FRET ratio; cells co-treated with VDR agonist LG190178. Potency, µM (doses to about 46.1 µM), hits mostly inhibitors. shares compounds with VDR inh. 23% of 840 active
VDR cytotox: counter-screen for vitamin D receptor inhibitors: cytotoxicity; cytotoxicity counter-screen, cell viability, qHTS; shares compounds with VDR inh; AID 602204; Potency, µM (doses to about 48.3 µM), most hits filed as cytotoxic; 18% of 840 active; further: nearly all actives have a fitted effect of over 75% in size
A number is an active result; i = inactive; ? = inconclusive; nt = no result given; [ ] = remark or other dose. Unless noted, the call rests on the fitted dose curve; in most records, active means well fitted curve in the direction sought with a large enough effect; inconclusive means small, poorly fitted or top-dose-only effect, or another doubt; inactive means no such curve, though single readings can be large; an effect the other way counts as inactive or inconclusive.

SMILES	VDR inh	KCNH2 WT inh	PLK1 PBD block	MBNL1-CUG inh	CBFb RUNX1 block	KCNH2 3.1 inh	VDR confirm	VDR FP fluor	VDR bla reporter	VDR cytotox	others
O=C(/C=C/c1ccc([N+](=O)[O-])cc1)c1cccnc1	56.2µM	i	?	i	i	i	23.8	8.91µM	i	?
O=C(/C=C/c1cccnc1)c1ccc(F)c(F)c1	44.7µM	i	i	i	nt	i	?	8.91µM	?	?
CCCCOC(=O)NS(=O)(=O)c1sc(CC(C)C)cc1-c1ccc(Cn2c(CC)nc3c(C)cc(C)nc32)cc1	i	nt	nt	nt	i	nt	nt	nt	nt	nt	USP1 UbRho=?
CCC(C(=O)Nc1cc(C)ccc1OC)n1nnc(C(=O)OC)c1C(=O)OC (stereo unspecified)	i	nt	nt	nt	nt	nt	nt	nt	nt	nt
COc1ccc(NC(=O)/C(Cl)=C(/Cl)S(=O)Cc2ccccc2)cn1 (stereo unspecified)	14.1µM	i	2.12µM	i	i	i	4.23	?	?	?
CN(C)[C@H]1C(=O)C(C(=O)NCN2CCCC2)=C(O)[C@]2(O)C(=O)C3=C(O)c4c(O)cccc4[C@@](C)(O)[C@H]3C[C@@H]12	31.6µM	nt	nt	nt	?	nt	nt	nt	nt	nt	USP1 UbRho=?
Cc1cc(C)c(S(=O)(=O)/N=C2/C=C(SCC(=O)O)C(=O)c3ccccc32)cc1C	7.94µM	i	0.844µM	?	?	-117.2	4.23	?	i	?
COc1cc(C(Nc2ccccn2)c2ccc3ccc(C)nc3c2O)cc(OC)c1O (stereo unspecified)	17.8µM	i	2.38µM	?	i	i	7.52	5.01µM	?	?
CC(=O)c1ccc(NC(=O)CSc2cn(CC(=O)N3CCCCCC3)c3ccccc23)cc1	i	nt	nt	nt	nt	nt	nt	nt	nt	nt
O=C(Nc1nnc(Cc2ccc([N+](=O)[O-])cc2)s1)c1ccc2c(c1)OCO2	i	i	i	i	i	i	nt	nt	nt	nt
CCOC(=O)c1ccc(NC(=O)C(Cc2ccccc2)N2Cc3ccccc3C2=O)cc1 (stereo unspecified)	i	nt	nt	nt	nt	nt	nt	nt	nt	nt
CCN(C(=O)c1cc2c(=O)n(CC)c3ccccc3c2s1)c1cccc(C(F)(F)F)c1	i	nt	nt	nt	nt	nt	nt	nt	nt	nt
Cc1cccc2c1NC(=O)/C2=C\C(=O)c1cccs1	?	i	i	i	i	i	6.31	8.91µM	23.1µM	29.9µM
CCc1ccc2c(c1)/C(=C/C(=O)c1cccs1)C(=O)N2	25.1µM	i	?	i	i	i	15	8.91µM	?	?
Cc1nc(N=Nc2ccc(C(=O)O)cc2)c(COP(=O)(O)O)c(C=O)c1O	i	nt	nt	?	i	nt	nt	nt	nt	nt	USP1 UbRho=5.91µM
CCc1nn(CC(=O)NCCc2ccc(Cl)cc2)c(=O)c2cc3c(OC)cccc3n12	i	nt	nt	nt	nt	nt	nt	nt	nt	nt
CN1C(=O)C[C@H](C(=O)O)[C@@H]1c1cccnc1	i	nt	nt	nt	i	nt	nt	nt	nt	nt
CCc1ccccc1N1CC(c2nc3ccccc3n2Cc2cccc(C)c2)CC1=O (stereo unspecified)	i	nt	nt	nt	nt	nt	nt	nt	nt	nt
COc1ccc(S(=O)(=O)Nc2ccc(O)c(Sc3ncn[nH]3)c2)cc1	i	i	i	i	i	i	nt	nt	nt	nt
CC(=O)c1cccc(NC(=O)/C(=C\c2cccnc2)NC(=O)c2ccccc2)c1	i	i	i	i	nt	i	nt	nt	nt	nt
O=C(O)CSc1cc(NS(=O)(=O)c2ccc(Cl)cc2)c2ccccc2c1O	3.55µM	i	1.34µM	?	nt	i	29.9	?	?	?
COc1ccccc1O	i	i	i	i	i	i	nt	nt	nt	nt
CC(=O)c1cccc(Nc2c3c(nc4ccccc24)CCC3)c1	i	i	i	i	nt	i	nt	nt	nt	nt
Cc1nc2ccccc2n1CCc1ccccc1	i	i	i	i	i	i	nt	nt	nt	nt
CCOC(=O)CS(=O)(=O)c1nc(-c2ccccc2)cc(C(F)(F)F)n1	20µM	i	10.6µM	i	i	i	7.52	?	?	?
SMILES	VDR inh	KCNH2 WT inh	PLK1 PBD block	MBNL1-CUG inh	CBFb RUNX1 block	KCNH2 3.1 inh	VDR confirm	VDR FP fluor	VDR bla reporter	VDR cytotox	others
O=C(/C=C/c1cccc([N+](=O)[O-])c1)c1cccs1	?	i	i	nt	i	nt	5.62	7.94µM	i	?
O=C(O)CCNc1ccc(NCCC(=O)O)c2c1C(=O)c1ccccc1C2=O	7.08µM	i	?	?	nt	i	7.52	i	i	?
Cc1ccnc(NC(c2cc(C)ccc2O)c2ccc3cccnc3c2O)c1 (stereo unspecified)	15.8µM	nt	nt	nt	nt	nt	12.6	11.2µM	?	i
COC(CNC(=O)c1ccc2c3c(onc13)-c1ccccc1C2=O)OC	39.8µM	i	3.36µM	?	i	i	3.77	?	?	?
Cc1sc2ccccc2[n+]1CCc1ccccc1	nt	nt	nt	nt	nt	nt	11.2	7.94µM	i	i
O=C(c1ccccc1Br)N(Cc1ccco1)C1CCS(=O)(=O)C1 (stereo unspecified)	i	nt	nt	nt	nt	nt	nt	nt	nt	nt
CC(=O)Oc1oc(-c2ccccc2)nc1C=Nc1ccccc1	39.8µM	i	?	i	i	i	10.6	12.6µM	i	i
COC(=O)[C@H](C)NC(=O)c1cc2c(cn1)[nH]c1ccccc12	22.4µM	i	1.34µM	i	nt	i	3.36	?	i	i
O=C(Oc1ccc(Br)cc1C(=O)/C=C/c1ccccc1F)c1ccco1	44.7µM	i	i	nt	nt	i	?	7.08µM	i	?
Cc1ccc2c(c1)C(=O)C(=O)N2Cc1ccc(C(F)(F)F)cc1	25.1µM	i	?	nt	nt	i	16.8	10µM	i	?
COC(=O)/C=c1/sc2nc3ccccc3n2c1=O	?	i	2.67µM	i	i	i	3.16	2.82µM	i	i
Cc1nn(-c2ccccc2)c2sc(C(=O)Nc3cccc(Cl)c3)cc12	i	nt	nt	nt	nt	nt	nt	nt	nt	nt
Cc1noc(C)c1S(=O)(=O)N1CCc2nc(COc3ccccc3)c3c(c2C1)CO[C@@H](C)C3	nt	nt	nt	nt	i[13.1 µM]	nt	nt	nt	nt	nt
O=[N+]([O-])c1ccc(Sc2cccc[n+]2[O-])c2nonc12	8.91µM	i	0.947µM	?	?	i	5.97	?	3.66µM	?
CCN(CC)c1ccc(NC(=O)CN2C(=O)c3cccnc3Oc3ccccc32)c(C)c1	i	nt	nt	nt	nt	nt	nt	nt	nt	nt
